# Measured values taken from article PMC7862700, “An all-to-all approach to the identification of sequence-specific readers for epigenetic DNA modifications on cytosine”.
# Columns and labels:
# Experiment in all cases: DAPPL (digital affinity profiling via proximity ligation, sequencing); 10 mM Tris-HCl pH 7.5, 50 mM NaCl, 1 mM DTT, 4% glycerol, room temperature, 30 min; GST-TFs on glutathione beads, 16-mer random dsDNA library, 0.1% formaldehyde crosslink after washing; high values mean tight binding
# FLI1 = target: T1, FLI1 (Homo sapiens, UniProt Q01543 1-452); settings: protein: recombinant; tags: N-terminal GST; dsDNA, one strand shown
# T1 sequence: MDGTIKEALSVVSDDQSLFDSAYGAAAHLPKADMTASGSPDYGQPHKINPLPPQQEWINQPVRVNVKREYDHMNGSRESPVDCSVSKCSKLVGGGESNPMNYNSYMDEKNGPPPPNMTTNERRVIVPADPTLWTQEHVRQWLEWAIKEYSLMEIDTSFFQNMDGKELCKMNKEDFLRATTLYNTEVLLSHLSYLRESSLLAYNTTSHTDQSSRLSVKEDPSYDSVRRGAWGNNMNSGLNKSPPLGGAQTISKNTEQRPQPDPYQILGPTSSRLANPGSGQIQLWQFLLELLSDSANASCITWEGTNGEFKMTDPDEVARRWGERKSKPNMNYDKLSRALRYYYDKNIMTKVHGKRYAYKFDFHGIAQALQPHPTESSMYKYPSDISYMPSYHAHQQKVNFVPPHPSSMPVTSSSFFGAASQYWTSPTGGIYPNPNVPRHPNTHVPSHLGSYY
# Outline: (§1)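 Human transcription factors carrying a GST fusion were produced in yeast, bound to glutathione beads, tagged with DNA barcodes and pooled together with a tag-only sample. Each pool was held with 200 nmole of a random double-stranded 16-mer DNA library in Tris/NaCl/DTT/glycerol buffer for 30 min at room temperature, then washed, crosslinked in 0.1% formaldehyde, proximity-ligated with BsaI/T4 ligase (1 h, 37 °C), PCR-amplified and sequenced on an Illumina NextSeq500. Binding signal is the read frequency of each hexamer for a given factor divided by its frequency in the tag-only sample.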
# ELK1 = target: T2, ELK1 (Homo sapiens, UniProt P19419 1-428); settings: protein: recombinant; tags: N-terminal GST; dsDNA, one strand shown
# T2 sequence: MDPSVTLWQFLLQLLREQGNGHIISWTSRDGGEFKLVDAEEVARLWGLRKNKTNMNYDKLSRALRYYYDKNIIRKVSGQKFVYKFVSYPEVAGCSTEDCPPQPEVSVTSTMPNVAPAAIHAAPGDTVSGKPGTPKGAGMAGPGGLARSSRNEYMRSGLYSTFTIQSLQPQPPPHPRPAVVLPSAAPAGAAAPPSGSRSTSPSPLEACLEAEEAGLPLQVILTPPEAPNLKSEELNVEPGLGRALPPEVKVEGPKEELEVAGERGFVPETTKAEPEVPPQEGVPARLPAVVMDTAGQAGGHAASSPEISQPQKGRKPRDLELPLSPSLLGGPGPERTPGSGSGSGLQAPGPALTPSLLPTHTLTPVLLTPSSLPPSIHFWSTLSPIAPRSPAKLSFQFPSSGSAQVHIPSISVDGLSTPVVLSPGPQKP
# Outline: as §1
# GABPA = target: T3, GABPA (Homo sapiens, UniProt Q06546 1-454); settings: protein: recombinant; tags: N-terminal GST; dsDNA, one strand shown
# T3 sequence: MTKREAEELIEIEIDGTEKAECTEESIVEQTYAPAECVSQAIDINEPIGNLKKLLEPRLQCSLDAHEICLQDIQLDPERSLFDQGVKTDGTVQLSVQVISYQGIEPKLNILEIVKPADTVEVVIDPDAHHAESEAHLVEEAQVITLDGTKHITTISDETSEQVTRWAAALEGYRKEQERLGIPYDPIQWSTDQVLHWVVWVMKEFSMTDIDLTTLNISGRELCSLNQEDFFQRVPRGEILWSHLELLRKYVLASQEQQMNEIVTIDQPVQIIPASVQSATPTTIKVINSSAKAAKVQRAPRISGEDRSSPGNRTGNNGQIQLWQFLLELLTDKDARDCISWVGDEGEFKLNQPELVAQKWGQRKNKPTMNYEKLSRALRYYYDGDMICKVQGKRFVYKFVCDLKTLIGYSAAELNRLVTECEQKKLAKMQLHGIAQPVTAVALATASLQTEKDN
# Outline: as §1
# ERG = target: T4, ERG (Homo sapiens, UniProt P11308 1-479); settings: protein: recombinant; tags: N-terminal GST; dsDNA, one strand shown
# T4 sequence: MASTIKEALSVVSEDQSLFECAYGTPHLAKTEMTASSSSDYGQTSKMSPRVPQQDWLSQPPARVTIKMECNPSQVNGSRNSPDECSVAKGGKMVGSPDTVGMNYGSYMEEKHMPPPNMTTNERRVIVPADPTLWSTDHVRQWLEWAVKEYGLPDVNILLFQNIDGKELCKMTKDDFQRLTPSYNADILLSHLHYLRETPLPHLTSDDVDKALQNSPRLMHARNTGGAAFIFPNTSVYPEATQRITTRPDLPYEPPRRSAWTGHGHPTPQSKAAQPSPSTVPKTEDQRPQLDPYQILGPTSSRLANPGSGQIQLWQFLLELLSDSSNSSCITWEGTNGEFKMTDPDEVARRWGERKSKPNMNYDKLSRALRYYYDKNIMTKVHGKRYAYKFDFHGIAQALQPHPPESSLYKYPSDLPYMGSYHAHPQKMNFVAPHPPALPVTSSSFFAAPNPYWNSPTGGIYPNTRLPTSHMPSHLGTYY
# Outline: as §1
# ELF1 = ELF1 (Homo sapiens, UniProt P32519 1-619); settings: protein: recombinant; tags: N-terminal GST; dsDNA, one strand shown
# Chain of ELF1 (P32519 whole entry): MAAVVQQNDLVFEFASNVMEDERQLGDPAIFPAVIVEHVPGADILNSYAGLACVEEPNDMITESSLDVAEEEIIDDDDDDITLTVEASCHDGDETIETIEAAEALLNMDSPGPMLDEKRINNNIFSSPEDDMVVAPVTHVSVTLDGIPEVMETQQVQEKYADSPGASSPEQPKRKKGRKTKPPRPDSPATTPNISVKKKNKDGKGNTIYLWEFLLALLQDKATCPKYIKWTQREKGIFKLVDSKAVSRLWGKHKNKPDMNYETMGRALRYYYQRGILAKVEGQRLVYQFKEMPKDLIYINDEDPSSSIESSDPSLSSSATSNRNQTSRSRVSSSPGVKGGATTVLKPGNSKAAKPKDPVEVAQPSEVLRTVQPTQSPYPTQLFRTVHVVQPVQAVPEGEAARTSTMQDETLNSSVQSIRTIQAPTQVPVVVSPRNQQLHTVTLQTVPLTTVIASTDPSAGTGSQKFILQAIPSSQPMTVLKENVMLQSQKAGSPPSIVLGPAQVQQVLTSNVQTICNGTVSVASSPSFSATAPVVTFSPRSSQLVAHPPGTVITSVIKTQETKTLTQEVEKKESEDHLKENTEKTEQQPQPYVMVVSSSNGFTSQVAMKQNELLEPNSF
# Outline: as §1
# EHF = target: T5, EHF (Homo sapiens, UniProt Q9NZC4 1-300); settings: protein: recombinant; tags: N-terminal GST; dsDNA, one strand shown
# T5 sequence: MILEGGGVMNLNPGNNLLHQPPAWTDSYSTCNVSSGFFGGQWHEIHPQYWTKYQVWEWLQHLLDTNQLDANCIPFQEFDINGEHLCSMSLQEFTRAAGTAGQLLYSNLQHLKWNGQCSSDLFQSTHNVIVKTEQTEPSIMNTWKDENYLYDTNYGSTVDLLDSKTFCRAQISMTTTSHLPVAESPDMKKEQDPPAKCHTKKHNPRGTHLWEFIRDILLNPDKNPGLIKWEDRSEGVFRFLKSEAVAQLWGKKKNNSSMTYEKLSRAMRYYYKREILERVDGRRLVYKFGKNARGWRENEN
# Outline: as §1
# SPI1 = SPI1 (Homo sapiens, UniProt P17947 1-270); settings: protein: recombinant; tags: N-terminal GST; dsDNA, one strand shown
# Outline: as §1
# SPIB = SPIB (Homo sapiens, UniProt Q01892 1-262); settings: protein: recombinant; tags: N-terminal GST; dsDNA, one strand shown
# Chain of SPIB (Q01892 whole entry): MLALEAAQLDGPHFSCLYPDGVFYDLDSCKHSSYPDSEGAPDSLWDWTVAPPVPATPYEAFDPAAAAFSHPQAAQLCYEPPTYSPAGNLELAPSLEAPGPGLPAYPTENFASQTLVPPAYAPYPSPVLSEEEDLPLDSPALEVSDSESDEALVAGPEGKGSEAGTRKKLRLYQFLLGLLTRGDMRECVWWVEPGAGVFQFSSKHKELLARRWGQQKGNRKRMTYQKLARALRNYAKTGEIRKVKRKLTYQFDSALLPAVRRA
# Outline: as §1
# ELK3 = target: T6, ELK3 (Homo sapiens, UniProt P41970 1-407); settings: protein: recombinant; tags: N-terminal GST; dsDNA, one strand shown
# T6 sequence: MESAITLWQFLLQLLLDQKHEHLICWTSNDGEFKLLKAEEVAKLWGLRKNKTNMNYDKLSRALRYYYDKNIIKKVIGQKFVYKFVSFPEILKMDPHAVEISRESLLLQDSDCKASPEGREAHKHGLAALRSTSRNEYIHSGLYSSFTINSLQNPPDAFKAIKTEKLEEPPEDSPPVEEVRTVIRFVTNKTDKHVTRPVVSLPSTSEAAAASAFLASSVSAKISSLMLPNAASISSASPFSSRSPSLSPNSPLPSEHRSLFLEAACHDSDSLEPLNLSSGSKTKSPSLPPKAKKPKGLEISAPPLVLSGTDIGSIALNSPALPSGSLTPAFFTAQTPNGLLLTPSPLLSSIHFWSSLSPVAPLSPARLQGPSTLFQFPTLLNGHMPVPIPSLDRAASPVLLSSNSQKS
# Outline: as §1
# FEV = target: T7, FEV (Homo sapiens, UniProt Q99581 1-238); settings: protein: recombinant; tags: N-terminal GST; dsDNA, one strand shown
# T7 sequence: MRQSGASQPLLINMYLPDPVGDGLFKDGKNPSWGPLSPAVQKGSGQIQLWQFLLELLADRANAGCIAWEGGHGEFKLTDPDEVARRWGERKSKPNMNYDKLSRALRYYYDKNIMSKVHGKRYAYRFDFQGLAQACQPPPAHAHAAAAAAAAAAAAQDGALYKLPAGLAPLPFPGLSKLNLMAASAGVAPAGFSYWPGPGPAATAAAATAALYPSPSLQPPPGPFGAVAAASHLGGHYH
# Outline: as §1
# ETV5 = ETV5 (Homo sapiens, UniProt P41161 1-510); settings: protein: recombinant; tags: N-terminal GST; dsDNA, one strand shown
# Chain of ETV5 (P41161 whole entry): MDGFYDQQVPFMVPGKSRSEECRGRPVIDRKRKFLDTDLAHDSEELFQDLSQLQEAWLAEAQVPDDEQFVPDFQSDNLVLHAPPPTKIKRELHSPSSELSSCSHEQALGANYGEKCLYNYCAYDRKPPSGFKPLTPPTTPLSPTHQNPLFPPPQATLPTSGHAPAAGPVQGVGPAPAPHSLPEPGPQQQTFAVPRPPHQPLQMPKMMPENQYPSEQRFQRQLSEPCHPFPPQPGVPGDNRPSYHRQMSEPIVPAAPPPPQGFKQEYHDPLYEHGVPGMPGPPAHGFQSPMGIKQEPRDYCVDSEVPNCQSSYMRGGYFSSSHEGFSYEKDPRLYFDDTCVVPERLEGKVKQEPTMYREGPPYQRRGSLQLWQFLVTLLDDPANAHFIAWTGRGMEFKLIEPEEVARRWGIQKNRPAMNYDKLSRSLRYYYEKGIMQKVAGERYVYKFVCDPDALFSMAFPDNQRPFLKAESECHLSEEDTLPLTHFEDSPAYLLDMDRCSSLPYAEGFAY
# Outline: as §1
# HSF1 = HSF1 (Homo sapiens, UniProt Q00613 1-529); settings: protein: recombinant; tags: N-terminal GST; chain copies: 3; dsDNA, one strand shown
# Chain of HSF1 (Q00613 whole entry): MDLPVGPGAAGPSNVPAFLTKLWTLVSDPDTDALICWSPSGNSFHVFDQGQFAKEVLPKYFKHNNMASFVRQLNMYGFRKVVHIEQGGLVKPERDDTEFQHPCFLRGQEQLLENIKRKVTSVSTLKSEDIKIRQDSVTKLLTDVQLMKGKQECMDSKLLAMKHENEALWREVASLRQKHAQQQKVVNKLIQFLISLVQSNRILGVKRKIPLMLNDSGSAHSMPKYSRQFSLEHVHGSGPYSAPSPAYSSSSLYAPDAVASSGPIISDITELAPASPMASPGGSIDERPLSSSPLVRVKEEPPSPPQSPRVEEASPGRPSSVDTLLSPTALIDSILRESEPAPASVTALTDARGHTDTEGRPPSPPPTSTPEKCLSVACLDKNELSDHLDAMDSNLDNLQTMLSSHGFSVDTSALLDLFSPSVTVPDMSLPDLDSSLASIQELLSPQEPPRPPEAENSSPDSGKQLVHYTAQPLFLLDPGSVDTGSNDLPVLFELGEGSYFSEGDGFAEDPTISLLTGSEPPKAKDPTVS
# Outline: as §1
# SPIC = target: T8, SPIC (Homo sapiens, UniProt Q8N5J4 1-248); settings: protein: recombinant; tags: N-terminal GST; dsDNA, one strand shown
# T8 sequence: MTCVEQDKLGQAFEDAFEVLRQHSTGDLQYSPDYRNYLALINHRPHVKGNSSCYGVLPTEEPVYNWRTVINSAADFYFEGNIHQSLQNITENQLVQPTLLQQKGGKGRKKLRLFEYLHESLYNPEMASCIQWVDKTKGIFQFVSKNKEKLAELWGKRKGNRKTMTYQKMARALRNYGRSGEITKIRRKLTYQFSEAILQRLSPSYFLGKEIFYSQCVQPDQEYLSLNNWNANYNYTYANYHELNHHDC
# Outline: as §1
# ELF4 = ELF4 (Homo sapiens, UniProt Q99607 1-663); settings: protein: recombinant; tags: N-terminal GST; dsDNA, one strand shown
# Chain of ELF4 (Q99607 whole entry): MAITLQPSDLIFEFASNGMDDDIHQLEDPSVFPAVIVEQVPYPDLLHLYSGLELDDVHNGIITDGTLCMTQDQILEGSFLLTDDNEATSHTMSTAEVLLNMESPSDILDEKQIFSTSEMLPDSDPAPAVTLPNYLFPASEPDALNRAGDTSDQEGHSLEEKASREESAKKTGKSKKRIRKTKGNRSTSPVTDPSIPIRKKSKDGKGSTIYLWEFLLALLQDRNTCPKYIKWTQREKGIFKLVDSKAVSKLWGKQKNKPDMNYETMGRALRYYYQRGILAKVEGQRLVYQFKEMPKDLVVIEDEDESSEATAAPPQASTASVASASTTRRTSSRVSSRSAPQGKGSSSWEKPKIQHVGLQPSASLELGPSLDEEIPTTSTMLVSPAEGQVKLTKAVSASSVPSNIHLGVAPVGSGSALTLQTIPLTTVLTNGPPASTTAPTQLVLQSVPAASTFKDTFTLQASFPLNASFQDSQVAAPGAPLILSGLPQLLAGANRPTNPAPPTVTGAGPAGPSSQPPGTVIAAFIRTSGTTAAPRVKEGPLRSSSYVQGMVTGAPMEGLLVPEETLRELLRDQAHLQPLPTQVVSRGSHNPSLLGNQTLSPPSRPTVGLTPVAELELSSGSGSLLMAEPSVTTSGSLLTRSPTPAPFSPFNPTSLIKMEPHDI
# Outline: as §1
# ELK4 = target: T9, ELK4 (Homo sapiens, UniProt P28324-2 1-405); settings: protein: recombinant; tags: N-terminal GST; dsDNA, one strand shown
# T9 sequence: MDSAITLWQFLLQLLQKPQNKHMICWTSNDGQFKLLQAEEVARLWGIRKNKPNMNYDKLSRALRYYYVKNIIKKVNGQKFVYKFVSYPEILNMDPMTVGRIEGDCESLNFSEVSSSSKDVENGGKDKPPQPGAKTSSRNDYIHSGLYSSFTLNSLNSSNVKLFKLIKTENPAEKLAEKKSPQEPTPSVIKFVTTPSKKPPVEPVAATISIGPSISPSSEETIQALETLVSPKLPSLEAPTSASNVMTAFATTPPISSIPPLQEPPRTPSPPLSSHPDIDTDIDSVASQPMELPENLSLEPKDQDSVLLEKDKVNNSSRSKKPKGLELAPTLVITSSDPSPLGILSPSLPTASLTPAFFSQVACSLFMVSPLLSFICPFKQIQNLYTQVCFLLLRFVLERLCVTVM
# Outline: as §1
# ETV2 = target: T10, ETV2 (Homo sapiens, UniProt O00321 1-342); settings: protein: recombinant; tags: N-terminal GST; dsDNA, one strand shown
# T10 sequence: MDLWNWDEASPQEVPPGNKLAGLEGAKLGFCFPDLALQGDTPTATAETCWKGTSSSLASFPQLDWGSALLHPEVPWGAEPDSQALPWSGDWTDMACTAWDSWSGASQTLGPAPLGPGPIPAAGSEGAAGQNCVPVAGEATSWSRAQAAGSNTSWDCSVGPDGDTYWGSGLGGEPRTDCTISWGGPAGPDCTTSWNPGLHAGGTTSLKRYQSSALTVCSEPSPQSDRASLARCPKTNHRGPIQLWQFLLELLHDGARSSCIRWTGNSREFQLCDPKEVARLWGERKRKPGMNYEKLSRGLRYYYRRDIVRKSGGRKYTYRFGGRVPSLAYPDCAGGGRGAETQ
# Outline: as §1
# ELF3 = target: T11, ELF3 (Homo sapiens, UniProt P78545 1-371); settings: protein: recombinant; tags: N-terminal GST; dsDNA, one strand shown
# T11 sequence: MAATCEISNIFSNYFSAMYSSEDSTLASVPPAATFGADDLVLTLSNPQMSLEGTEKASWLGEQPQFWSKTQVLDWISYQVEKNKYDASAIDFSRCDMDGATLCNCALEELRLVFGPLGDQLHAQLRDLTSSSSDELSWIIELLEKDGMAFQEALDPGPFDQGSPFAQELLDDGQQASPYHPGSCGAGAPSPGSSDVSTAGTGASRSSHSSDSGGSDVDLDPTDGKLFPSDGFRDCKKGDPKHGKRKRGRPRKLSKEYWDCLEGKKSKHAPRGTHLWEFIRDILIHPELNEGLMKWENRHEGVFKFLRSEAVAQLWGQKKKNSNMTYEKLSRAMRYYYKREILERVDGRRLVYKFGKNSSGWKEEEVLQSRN
# Outline: as §1
# CRX = CRX (Homo sapiens, UniProt O43186 1-299); settings: protein: recombinant; tags: N-terminal GST; dsDNA, one strand shown
# Chain of CRX (O43186 whole entry): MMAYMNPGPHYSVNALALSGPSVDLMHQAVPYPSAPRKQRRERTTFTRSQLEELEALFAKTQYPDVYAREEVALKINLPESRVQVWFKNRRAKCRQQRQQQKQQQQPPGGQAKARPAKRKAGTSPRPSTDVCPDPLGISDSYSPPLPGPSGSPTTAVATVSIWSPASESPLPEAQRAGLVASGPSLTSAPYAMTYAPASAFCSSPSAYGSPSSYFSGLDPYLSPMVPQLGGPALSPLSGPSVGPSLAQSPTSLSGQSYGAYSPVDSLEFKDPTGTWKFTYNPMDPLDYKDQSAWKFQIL
# Outline: as §1
# ETV1 = ETV1 (Homo sapiens, UniProt P50549 1-477); settings: protein: recombinant; tags: N-terminal GST; dsDNA, one strand shown
# Chain of ETV1 (P50549 whole entry): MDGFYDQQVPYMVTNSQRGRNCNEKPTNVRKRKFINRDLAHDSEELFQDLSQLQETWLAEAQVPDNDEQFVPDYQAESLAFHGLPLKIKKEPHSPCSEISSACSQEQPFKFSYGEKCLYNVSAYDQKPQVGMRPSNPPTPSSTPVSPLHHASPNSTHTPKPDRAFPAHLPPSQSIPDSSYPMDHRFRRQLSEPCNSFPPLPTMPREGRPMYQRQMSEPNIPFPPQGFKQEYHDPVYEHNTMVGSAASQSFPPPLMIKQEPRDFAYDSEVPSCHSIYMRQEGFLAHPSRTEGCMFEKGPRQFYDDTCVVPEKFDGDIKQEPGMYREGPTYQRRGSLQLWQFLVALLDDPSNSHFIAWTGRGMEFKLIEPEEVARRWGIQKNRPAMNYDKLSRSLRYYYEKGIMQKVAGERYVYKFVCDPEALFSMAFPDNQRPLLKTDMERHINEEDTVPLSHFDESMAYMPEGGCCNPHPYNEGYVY
# Outline: as §1
sequence,measurement,setting,value
CCGCCT,binding signal,FLI1,"1.68 fold enrichment (6-mer frequency, TF over GST control)"
same,binding signal,ELK1,"1.55 fold enrichment (6-mer frequency, TF over GST control)"
same,binding signal,GABPA,"1.55 fold enrichment (6-mer frequency, TF over GST control)"
same,binding signal,ERG,"1.55 fold enrichment (6-mer frequency, TF over GST control)"
same,binding signal,ELF1,"1.66 fold enrichment (6-mer frequency, TF over GST control)"
same,binding signal,EHF,"1.67 fold enrichment (6-mer frequency, TF over GST control)"
same,binding signal,SPI1,"1.5 fold enrichment (6-mer frequency, TF over GST control)"
same,binding signal,SPIB,"1.63 fold enrichment (6-mer frequency, TF over GST control)"
same,binding signal,ELK3,"1.82 fold enrichment (6-mer frequency, TF over GST control)"
same,binding signal,FEV,"1.43 fold enrichment (6-mer frequency, TF over GST control)"
same,binding signal,ETV5,"1.6 fold enrichment (6-mer frequency, TF over GST control)"
same,binding signal,HSF1,"1.08 fold enrichment (6-mer frequency, TF over GST control)"
same,binding signal,SPIC,"1.61 fold enrichment (6-mer frequency, TF over GST control)"
same,binding signal,ELF4,"1.52 fold enrichment (6-mer frequency, TF over GST control)"
same,binding signal,ELK4,"1.45 fold enrichment (6-mer frequency, TF over GST control)"
same,binding signal,ETV2,"1.46 fold enrichment (6-mer frequency, TF over GST control)"
same,binding signal,ELF3,"1.35 fold enrichment (6-mer frequency, TF over GST control)"
same,binding signal,CRX,"1.25 fold enrichment (6-mer frequency, TF over GST control)"
same,binding signal,ETV1,"1.47 fold enrichment (6-mer frequency, TF over GST control)"
